# Experimental data reported in PubChem BioAssay AID1347430 (National Center for Advancing Translational Sciences (NCATS), 2020).
# About 130 (0.14%) of roughly 91,000 compounds were called active. Not shown: some 3% with an inconclusive outcome. This is one part of a sample in which actives are shown more often than they occur. The call rests on the fitted dose curve; in most records, active means well fitted inhibition curve with a large enough effect; inconclusive means small, poorly fitted or top-dose-only effect; inactive means flat fitted curve, though single readings scatter.
# Test system: Uracil-DNA glycosylase
# Experiment: Primary qHTS assay for inhibitors of Activation Induced Cytidine Deaminase (AID): UDG Counterscreen signal; further: nearly all actives have a fitted effect of over 65% in size
# Conditions: FRET deamination/UDG coupled assay, UDG read, 4 h; series mostly up to 115 µM; activity change, negative = inhibition: at the top concentration
# Source text: Assay Provider (PI) Patricia Gearhart Ph.D.
# National Institute on Aging
# National Institute of Health (NIH), Bethesda, MD
# Assay Provider (PI) Rahul Kohli Ph.D.
# Perelman School of Medicine
# University of Pennsylvania, Philadelphia, PA
# Activation-Induced Deaminase (AID) is a cytosine deaminase which converts cytosine into uracil within stretches of ssDNA. The presence of uracil in DNA initiates a cascade of mutagenic DNA repair to introduce point mutations and DNA double strand breaks. Specific targeting of AID to the immunoglobulin heavy chain loci (Igh) promotes mutagenesis in the antibody variable region for somatic hypermutation (SHM) or switch regions leading to class switch recombination (CSR). However, AID also plays a role in accumulating unnecessary mutations across the genome. Mis-targeting of AID results in the initiation of tumor development and leads to greater drug resistance among cancer cells when continually expressed. To identify an AID inhibitor, a small molecule library will be screened in collaboration with NCATS core facility at NIH. To confirm biological function, inhibitors will be examined in an in vitro murine B-cell activation assay and subsequent secondary validation screens. Top molecules will be further screened to identify inhibitory efficacy against a wild type primary splenocytes assay. Using these approaches, we hope to identify a small molecule with great efficacy and low toxicity for use as a molecular probe to further characterize AID's intricacies, or even as a therapeutic.
# A FRET based analysis of cytosine deamination, was developed to identify potential inhibitors of AID catalytic activity. This screen has two signal output, Read 1 evaluates the AID inhibition response. The second readout (Read 2) evaluates UDG response and is uses as a counterscreen to exclude false positive inhibitors. Inhibition in AID and inactivity in the UDG signal is the desired outcome for this assay.
# SEQUENCE No. (e.g., 1, 2, 3, etc.); […] (e.g., Cells, Incubation, Reagent, etc.); VALUE; DESCRIPTION
# 1a; Reagent; 3 uL; [4/3x] 1 uM AID/2.67 U/mL UDG
# 1b; Reagent; 3 uL; 2 U/mL UDG
# 1c; Reagent; 3 uL; 1 uM AID
# 2a; Compound; 46 nL; Follow-up plates (0.64 uM - 10 mM)
# 2b; Control; 46 nL; ATA ([…] - 10 mM)
# 3; Time; 10 min; incubation at room temperature
# 5; Time; 4 hr; incubation at room temperature
# 6; Reagent; 4 uL; [2x] 250 mM NaOH
# 7; Time; 15 sec; centrifuge at 1000 rpm
# 8; Time; 30 min; incubation at room temperature
# 9a; Detection; fluorescence (Read 1: AID); EnVision (PerkinElmer) plate reader, 540 excitation and 590 emission filters
# 9b; Detection; fluorescence (Read 2: UDG); EnVision (PerkinElmer) plate reader, 560 excitation and 665 emission filters
# NOTES (numbers refer to sequence above)
# 1a; Reagents were dispensed in a medium-binding black solid-bottom Greiner plates (789176F) using a BioRptr liquid dispenser. Dispense 3 uL of [4/3x] 1 uM AID (provided by Kohli lab) and [4/3x] 2 U/mL UDG (NEB M0280L) into columns 1, 2, 5 to 48.
# 1b; Dispense 3 uL of [4/3x] 2 U/mL UDG into column 3.
# 1c; Dispense 3 uL of [4/3x] 1 uM AID into column 4.
# 2a; Compound (7-points [uM] (0.64; 3.2; 16; 80; 400; 2,000; 10,000; 20,000) double pin-transferred (Dip Factor = 2) using the Kalypsys (Wako USA) pintool equipped with a 1536 pinhead for a final concentration range of 7.32 nM - 114 uM.
# 2b; 10 mM Aurintricarboxylic Acid (Sigma A1895) (ATA, 8-point, n = 2, 1:2.5 dilution in column 2) double pin-transferred (Dip Factor = 2) using the Kalypsys (Wako USA) pintool equipped with a 1536 pinhead for a [final] range of 186 nM - 114 uM.
# 3; Room temperature incubation.
# 4; Dispense 1 uL of substrate mixture from the Kohli lab [4x] […] DJC20 and [4x] 250 nM DJC23 into columns 1 to 48 .
# 5; Room temperature incubation.
# 6; Dispense 4 uL of substrate mixture [2x] 250 mM NaOH into columns 1 to 48.
# 7; Centrifugation step to remove bubbles.
# 8; Room temperature incubation
# 9a; Fluorescence signal (column label AID) was read using the EnVision plate reader. […]
# On the % scale 0 is the no-effect control and ±100 the full control effect; potency means the concentration at half of the fitted maximal effect.
SMILES,"activity change, negative = inhibition",Potency
Cn1nc(C(=O)OCC(=O)N(Cc2ccccc2)C(C)(C)C)c2ccccc2c1=O,-7.83% (inactive),
Cc1[nH]c2ccccc2c1/C=N/c1sc2c(c1C#N)CCC(C)C2 (stereo not given),3.48% (inactive),
CNC(=S)NNC(=O)c1cccc(C)c1,-13.5% (inactive),
CCC(C)Nc1oc(-c2ccc(COc3ccc(Cl)cc3)o2)nc1C#N (stereo not given),-4.75% (inactive),
COc1ccc(NC(NC(=O)C(C)C)C(Cl)(Cl)Cl)cc1 (stereo not given),-4.93% (inactive),
O=C(COC(=O)Cc1n[nH]c(=O)c2ccccc12)NCC1CCCO1 (stereo not given),-1.41% (inactive),
Cc1ccc(C(=O)NC(C)C)c(Cl)c1,-0.64% (inactive),
O=C(OCC(=O)c1cccs1)c1cccc(O)c1,12.3% (inactive),
O=C(NCc1ccc2c(c1)OCO2)c1cccc(N2CCCN(Cc3ccc(F)cc3)C2=O)c1,3.74% (inactive),
CC(C)(C)c1nc2cc(NC(=O)c3ccc[nH]c3=O)ccc2o1,-7.52% (inactive),
COc1ccccc1Cc1nc2ccccc2nc1SCC(=O)N1CCCc2ccccc21,,89.1 µM (active)
COC(=O)CNC(=O)/C(C)=C/c1ccccc1,-1.2% (inactive),
Cc1cc(C(=O)O)cc(S(=O)(=O)Nc2ccc(Cl)c3cccnc23)c1C,2.05% (inactive),
CC(=O)NCc1ccc(C(=O)COc2ccc(C(C)=O)cc2)cc1,-5.52% (inactive),
CCCC/C=N/NC(=O)CCCCCCCCCCC,-3.8% (inactive),
Cc1ccccc1OCc1ccc(-c2nc(C#N)c(N3CCCCC3)o2)o1,-12.8% (inactive),
O=C(O)c1ccc(Nc2nc(-c3ccc4ccccc4c3)cs2)cc1O,17.7% (inactive),
O=C(CCc1ncc(-c2ccc(F)cc2)o1)NCc1ccc(OC(F)F)cc1,7.08% (inactive),
O=C(C1=COCCO1)N1CCN(c2ccccc2)CC1,-24.2% (inactive),
CCc1ccc(N(CC)C(=O)CCn2cnc3onc(-c4ccc(F)cc4)c3c2=O)cc1,,89.1 µM (active)

SMILES,"activity change, negative = inhibition",Potency
CCN1CCC(CNC(=O)c2cc(C)nc3cc(F)ccc23)CC1,-2.03% (inactive),
CNCCC(F)(F)F,-1.7% (inactive),
CCCc1ccc(OC(=O)c2ccc3c(c2)-c2ccccc2C3=O)cc1,-5.71% (inactive),
O=S(=O)(Cc1nnnn1-c1ccccc1)c1ccccc1,5.04% (inactive),
Cc1cc(=O)oc2c(C)c(OC(C)C(=O)NCCc3ccc(S(N)(=O)=O)cc3)ccc12 (stereo not given),-0.637% (inactive),
CCN(CC)S(=O)(=O)c1cc(NC(=O)c2n[nH]c3ccccc23)ccc1C,8.71% (inactive),
COCCNC(=O)CS(=O)Cc1nc(-c2ccc(C)cc2)oc1C (stereo not given),10.9% (inactive),
Cc1ccc(-n2c(SCC(=O)Nc3cccc(F)c3)nc3c(=O)[nH]cnc32)cc1,3.06% (inactive),
Cc1cc(C)c2c(c1)/C(=N/Nc1nc3ccccc3[nH]1)CCC2,-5.03% (inactive),
CC(C)CNC(=O)CSc1nnc(COc2ccccc2Cl)o1,-6.81% (inactive),
Cc1ccc(NC(=O)c2ccc(Cl)cc2N2CCCC2=O)cc1,1.04% (inactive),
COc1ccc(NC(=O)COc2ccc(F)cc2)c2cccnc12,4.14% (inactive),
N#Cc1ccccc1-n1ccnc1,3.71% (inactive),
C=CCNC(=O)NC(=O)CN(C)Cc1ccc(-c2ccc(Br)cc2)o1,2% (inactive),
N#Cc1cccnc1NCCC12CC3CC(CC(C3)C1)C2,-4.49% (inactive),
OC(COCc1ccccc1F)Cn1nnc(-c2cccnc2)n1 (stereo not given),-1.08% (inactive),
CCCCCCCc1ccc(-c2ccc(OC)cc2)nc1,9.76% (inactive),
Ic1nc[nH]c1I,10.9% (inactive),
CCCNc1c(NC(=O)C(C)C)c(=O)oc2ccccc12,-1.43% (inactive),
O=C1/C(=C/c2cccc(Br)c2)CCc2ccccc21,-7.11% (inactive),

SMILES,"activity change, negative = inhibition",Potency
COc1ccc(CNC(=S)NCC(C)N2CCCCC2C)cc1 (stereo not given),1.69% (inactive),
Cc1cc2nc(-c3ccccc3)c(-c3ccccc3)nc2cc1C,6.41% (inactive),
COc1ccc(C(=O)/C(C#N)=C\c2ccccc2OC(F)F)cc1,-11.4% (inactive),
CCOc1ccc(-c2csc(-c3ccc(Cl)cc3)n2)cc1,-7.65% (inactive),
Cc1csc(SCCCOc2ccc(C#N)cc2)n1,3.62% (inactive),
COc1ccc(CN(Cc2cc(=O)oc3cc(C)c(C)cc23)C2CC2)cc1,-3.27% (inactive),
CC(=O)Nc1ccc(NC(=O)Nc2ccccc2Cl)cc1,-8.72% (inactive),
O=C(NCc1cccc(OC(F)F)c1)c1ccccc1-n1cnnn1,0.583% (inactive),
CCCCNC(=O)CCc1c[nH]c2ccccc12,-1.33% (inactive),
COCC(C)n1c(COc2ccccc2F)nnc1SCC(C)C (stereo not given),1.84% (inactive),
CCc1ccccc1N(C)C(=O)C1CCCN(c2ncnc3onc(-c4ccc(F)cc4)c23)C1 (stereo not given),-1.14% (inactive),
CC(C)(C)c1ccccc1OCC(=O)Nc1cccc(C#N)c1,-9.25% (inactive),
CNC(=O)c1ccc2c(c1)CCCN2C(=O)c1ccc(Cl)cc1,4.74% (inactive),
COCCn1c(C)cc(C(=O)C(=O)Nc2nnc(COc3cc(C)ccc3C)s2)c1C,-9% (inactive),
CN(Cc1ccccc1)c1ncnc2onc(-c3ccc(F)cc3)c12,-13.7% (inactive),
N#Cc1cccc(C(=O)NC(c2ccccc2)c2cccs2)c1 (stereo not given),4.19% (inactive),
CCN(CC)C(=O)CNC(=O)c1cc2ccccc2c(OC)n1,-7.51% (inactive),
COCCNC(=S)NNC(=O)Cc1ccc(OC)c(OC)c1,-11.8% (inactive),
N#Cc1ccc(CNc2cc(Cl)ccc2Cl)cc1,4.42% (inactive),
CC(C)(C(=O)Nc1ccc(F)c(NC(=O)C2CC2)c1)c1ccccc1,8.51% (inactive),
